# Source: PubChem BioAssay (NCATS)
# Several values for one entry are separate records, joined by “and”; a condition that tells them apart may be missing. Equal entries are not always repeated. Inconclusive results are not listed. A call without a number means that no potency is given here. More than one record can exist for a structure, and the calls need not agree. Activity calls are given as the source filed them. Unless noted, calls come from the whole dose curve; as a rule, active = well fitted curve in either direction with a large enough effect (not every such curve was filed as active); inconclusive = small, poorly fitted or top-dose-only effect, or another doubt; inactive = flat fitted curve, though single readings scatter.
# Assays:
# [1] = AP1 Signaling Pathway (AID 357);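 note: ME-180 reporter cells stimulated with EGF at its EC50 level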
# How it was run: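 First, ME-180 AP-1-bla cells were cultured overnight at 37 °C in low-serum Opti-MEM. Next, titrated compounds with EC50 EGF were incubated 5 hours. Finally, CCF4 was added for 2.5 hours and the 460/530 nm ratio recorded.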
# [2] = NFAT Signaling Pathway (AID 444); settings: Jurkat NFAT-bla M1, carbachol, beta-lactamase ratio, 5 h;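 note: carbachol stimulus at about its EC50 of 1 µM final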
# How it was run: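 Jurkat cells carrying an NFAT-driven β-lactamase reporter and co-transfected muscarinic M1 receptor were treated with compound plus carbachol (1 uM final, an EC50 level) for 5 h at 37 °C. CCF4 loading followed for 1 h at RT; 460/530 nm ratio gave %activity.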
# [3] = Stat Signaling Pathway (AID 446);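 note: ME-180 cervical cancer cells given 40 pM IL-6 alongside compound; SIE-controlled beta-lactamase reporter measured as 460/530 nm FRET emission ratio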
# How it was run: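 Screening format detects activators and inhibitors alike: ME-180 SIE-bla cells stimulated at 40 pM IL-6 for 5 hrs with compound, then dual-emission beta-lactamase read at 405 nm excitation.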
# [4] = target: Glucocorticoid receptor (Homo sapiens) (UniProt P04150); experiment: GR-GFP Redistribution (AID 450;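 active = compounds whose dose series gives a full or clear partial fitted curve of increased nuclear translocation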; note: potency is the fitted concentration of half-maximal effect); settings: U2OS GR-GFP nuclear translocation, laser cytometry, 2 h
# Sequence of Glucocorticoid receptor (Homo sapiens) (P04150 whole entry, looked up, the tested form may be a part): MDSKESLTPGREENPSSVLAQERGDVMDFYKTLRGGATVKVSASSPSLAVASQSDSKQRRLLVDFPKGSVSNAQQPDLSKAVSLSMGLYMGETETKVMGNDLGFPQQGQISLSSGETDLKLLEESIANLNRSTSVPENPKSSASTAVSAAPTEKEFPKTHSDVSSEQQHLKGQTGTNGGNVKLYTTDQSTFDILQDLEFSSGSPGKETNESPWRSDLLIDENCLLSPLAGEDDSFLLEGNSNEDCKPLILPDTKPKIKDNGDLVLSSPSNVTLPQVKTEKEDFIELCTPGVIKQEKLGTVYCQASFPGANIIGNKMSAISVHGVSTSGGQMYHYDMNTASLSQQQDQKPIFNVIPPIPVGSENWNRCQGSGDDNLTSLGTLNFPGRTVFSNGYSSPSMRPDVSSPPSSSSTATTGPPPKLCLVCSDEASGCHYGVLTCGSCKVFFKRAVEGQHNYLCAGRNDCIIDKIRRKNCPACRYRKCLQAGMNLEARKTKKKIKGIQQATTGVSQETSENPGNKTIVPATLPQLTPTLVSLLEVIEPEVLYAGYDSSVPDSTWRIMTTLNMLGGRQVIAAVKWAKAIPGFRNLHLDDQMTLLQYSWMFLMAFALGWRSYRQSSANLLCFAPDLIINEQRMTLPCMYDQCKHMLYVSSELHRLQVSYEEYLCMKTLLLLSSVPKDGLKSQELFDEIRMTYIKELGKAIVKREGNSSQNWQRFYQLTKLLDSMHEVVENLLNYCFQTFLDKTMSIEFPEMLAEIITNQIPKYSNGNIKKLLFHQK
# [5] = target: Glucocorticoid receptor (Homo sapiens) (UniProt P04150); experiment: GR-EFC Redistribution (AID 451; calls by dose curve; note: potency is the fitted concentration of half-maximal effect); settings: CHO-K1 GR-EFC translocation, beta-gal luminescence, 2 h
# How it was run: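 CHO-K1 cells stably expressing nuclear-localized β-gal enzyme acceptor and GR fused C-terminally to the enzyme donor fragment; ligand-driven nuclear translocation restores β-gal by complementation. Compounds titrated up to 46 uM final, 2 h at 37 °C; luminescence read.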
# [6] = target: Mitogen-activated protein kinase 10 (Mus musculus) (UniProt Q61831); experiment: JNK3 AlphaScreen Assay (AID 530);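 note: kinase came from lysate of stimulated human HepG2 cells; signal reports phosphorylation of biotinylated GST-cJun 1-79 at Ser73 with 10 µM ATP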
# How it was run: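 Inhibitors reduce antibody binding to phosphorylated biotin-cJun, lowering AlphaScreen luminescence. Lysates from HepG2 cells pre-activated by IL-1beta plus TNF-alpha supplied JNK3; compounds were titrated.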
# [7] = target: 3',5'-cyclic-AMP phosphodiesterase 4B (Homo sapiens) (UniProt Q07343); experiment: qHTS Assay for Inhibitors of PDE-IV (AID 607; active = well fitted activation curve with a large enough effect in the main read-out, with a control signal flat, not every such curve was filed as active)
# Sequence of 3',5'-cyclic-AMP phosphodiesterase 4B (Homo sapiens) (Q07343 whole entry, looked up): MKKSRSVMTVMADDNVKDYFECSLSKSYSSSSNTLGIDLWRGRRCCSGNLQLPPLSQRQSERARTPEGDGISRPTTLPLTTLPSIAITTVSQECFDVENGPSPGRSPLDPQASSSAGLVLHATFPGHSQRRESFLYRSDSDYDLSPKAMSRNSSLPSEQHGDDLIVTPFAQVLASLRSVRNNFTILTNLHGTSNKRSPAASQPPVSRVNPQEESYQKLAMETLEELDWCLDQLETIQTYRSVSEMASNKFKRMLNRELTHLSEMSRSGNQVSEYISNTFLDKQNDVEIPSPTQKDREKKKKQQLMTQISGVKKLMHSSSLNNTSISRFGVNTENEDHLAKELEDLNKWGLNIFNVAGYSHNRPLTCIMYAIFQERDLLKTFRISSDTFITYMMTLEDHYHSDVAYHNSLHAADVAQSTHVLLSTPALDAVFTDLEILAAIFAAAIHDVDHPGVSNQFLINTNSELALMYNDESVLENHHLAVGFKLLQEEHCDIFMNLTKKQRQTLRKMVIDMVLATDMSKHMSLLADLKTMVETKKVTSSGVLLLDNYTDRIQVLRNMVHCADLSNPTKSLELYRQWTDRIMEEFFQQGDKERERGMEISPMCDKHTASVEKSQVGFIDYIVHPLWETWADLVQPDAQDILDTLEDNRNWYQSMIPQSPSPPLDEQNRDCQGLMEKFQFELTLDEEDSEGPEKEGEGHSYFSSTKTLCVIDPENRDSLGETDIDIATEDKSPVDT
# How it was run: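 The readout is membrane depolarisation from a cAMP-sensing CNG channel, detected with a potential dye at ex 535/em 590. Cells were HEK293-derived (endogenous PDE-IV) at 1000 cells/well, titrated up to 22.9 uM final.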
# [8] = target: Lysosomal acid glucosylceramidase (Homo sapiens) (UniProt P04062); experiment: Glucocerebrosidase-p2 (AID 348; in the data active = potency below about 10 µM; note: potency is the fitted concentration of half-maximal effect); settings: purified GBA, blue fluorogenic substrate, 40 min
# Sequence of Lysosomal acid glucosylceramidase (Homo sapiens) (P04062 whole entry, looked up): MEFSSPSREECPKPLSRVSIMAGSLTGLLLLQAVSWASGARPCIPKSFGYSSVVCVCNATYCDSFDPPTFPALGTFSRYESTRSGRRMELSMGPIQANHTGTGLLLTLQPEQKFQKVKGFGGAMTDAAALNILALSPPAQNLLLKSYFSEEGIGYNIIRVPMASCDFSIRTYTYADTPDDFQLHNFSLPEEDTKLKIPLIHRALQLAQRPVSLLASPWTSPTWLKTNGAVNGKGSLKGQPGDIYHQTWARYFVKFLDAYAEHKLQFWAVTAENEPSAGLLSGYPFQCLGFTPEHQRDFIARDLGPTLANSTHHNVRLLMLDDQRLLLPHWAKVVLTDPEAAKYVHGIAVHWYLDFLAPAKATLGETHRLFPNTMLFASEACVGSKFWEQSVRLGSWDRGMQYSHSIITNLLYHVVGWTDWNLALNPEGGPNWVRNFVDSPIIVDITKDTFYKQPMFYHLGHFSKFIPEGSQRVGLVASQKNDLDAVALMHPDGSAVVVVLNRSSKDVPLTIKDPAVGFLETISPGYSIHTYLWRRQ
# How it was run: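 Compounds titrated from 0.6 nM upwards against 0.2 nM enzyme in pH 5.9 citric acid/KH2PO4, taurocholate, tween-20; blue fluorogenic substrate 80 uM, 40 min room temperature, stopped and read Ex 365/Em 440 for AC50.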
# [9] = target: Cytochrome P450 1A2 (Homo sapiens) (UniProt P05177); experiment: p450-cyp1a2 (AID 410; calls by dose curve; note: potency is the fitted concentration of half-maximal effect)
# Sequence of Cytochrome P450 1A2 (Homo sapiens) (P05177 whole entry, looked up): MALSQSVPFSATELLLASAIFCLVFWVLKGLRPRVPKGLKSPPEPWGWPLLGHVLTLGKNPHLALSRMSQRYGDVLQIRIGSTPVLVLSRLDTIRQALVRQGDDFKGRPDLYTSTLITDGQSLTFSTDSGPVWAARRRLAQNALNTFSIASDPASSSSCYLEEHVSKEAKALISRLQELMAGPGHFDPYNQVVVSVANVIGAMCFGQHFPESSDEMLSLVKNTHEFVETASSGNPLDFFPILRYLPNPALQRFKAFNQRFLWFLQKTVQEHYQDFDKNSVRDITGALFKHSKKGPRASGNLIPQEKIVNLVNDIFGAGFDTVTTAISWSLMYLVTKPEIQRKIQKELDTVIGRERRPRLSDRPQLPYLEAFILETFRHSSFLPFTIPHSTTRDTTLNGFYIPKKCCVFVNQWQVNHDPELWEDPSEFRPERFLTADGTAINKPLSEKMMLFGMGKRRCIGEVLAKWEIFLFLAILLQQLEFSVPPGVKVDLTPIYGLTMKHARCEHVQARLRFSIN
# How it was run: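 Luminescent readout of luciferin formed from Luciferin-ME by human CYP1A2; data normalized against complete inhibition by 57 uM furafylline. Enzyme 20nM, substrate 100uM at Km, 100mM KPO4 buffer, 60 min reaction at room temperature.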
# [10] = Cell Viability - BJ (AID 421; calls by dose curve;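 note: potency is the fitted concentration of half-maximal effect; cells exposed to compound for 40 hours at 37 °C before readout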); settings: BJ fibroblast viability, qHTS
# How it was run: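 Cytotoxicity in human BJ foreskin fibroblasts is scored as loss of cellular ATP after a 40-hour exposure, measured by luciferase luminescence. Controls are DMSO and 100 uM tamoxifen.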
# [11] = Cell Viability - Jurkat (AID 426;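 active = dose-dependent loss of cell ATP signal giving a full or clear fitted curve, ranked by lower potency value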; note: potency is the fitted concentration of half-maximal effect); settings: qHTS
# How it was run: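 qHTS, 1536-well; Jurkat E6-1, 5000 cells/well, complete medium; cpd 40 hr, 37 °C; CellTiter-Glo 20 min RT; luminescence. AC50 by Hill fit.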
# [12] = Cell Viability - Hek293 (AID 427;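 active = compounds whose dose-response curve shows a full or clear partial loss of cell viability, called from curve shape rather than a numeric limit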;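 note: potency is the fitted concentration of half-maximal effect; cells exposed to compound for 40 hours at 37 °C before reading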); settings: qHTS
# How it was run: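 qHTS, human embryonic kidney (adenovirus-transformed) cells; 40 hr cpd, 37 °C; CellTiter-Glo ATP luminescence. Norm: DMSO = 0, 100 uM tamoxifen = 100% inhibition. Hill-fit AC50.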
# [13] = Cell Viability - SK-N-SH (AID 435; calls by dose curve;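 note: potency is the fitted concentration of half-maximal effect; compound exposure lasted 40 h at 37 °C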); settings: SK-N-SH neuroblastoma cell viability qHTS
# How it was run: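 SK-N-SH neuroblastoma cells (1500/well) treated 40 h at 37 °C in complete medium; viability read as cellular ATP by CellTiter-Glo luminescence. Normalized to DMSO and 100 uM tamoxifen; AC50 from Hill fits of qHTS concentration-response.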
# [14] = Cell Viability - N2a (AID 540; active = well fitted curve in the direction sought with a large enough effect; an effect the other way counts as inactive or inconclusive; note: nearly all actives have a fitted effect of over 45% in size); settings: N2a mouse neuroblastoma cell viability; at 92.2 µM (top of the series)
# How it was run: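 Luminescent ATP signal (CellTiter-Glo, 20 min at room temperature) served as the viability read-out after N2a cells were treated with compounds for 40 hours at 37 °C. Concentration-response data were fitted to the Hill equation for AC50.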
# [15] = Cell Viability - NIH 3T3 (AID 541; active = well fitted curve in the direction sought with a large enough effect; an effect the other way counts as inactive or inconclusive; note: nearly all actives have a fitted effect of over 25% in size)
# How it was run: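 Luminescent ATP signal (CellTiter-Glo) served as the viability read-out after NIH 3T3 cells were exposed to compounds over a concentration range for 40 hr at 37 °C. Hill-equation modelling of concentration-response data gave AC50.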
# [16] = Cell Viability - HUV-EC-C (AID 542; active = well fitted curve in the direction sought with a large enough effect; an effect the other way counts as inactive or inconclusive; note: nearly all actives have a fitted effect of over 35% in size)
# How it was run: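 qHTS cytotoxicity: HUV-EC-C, 1000 cells/well, 5 hr settle, compound 40 hr 37 °C, CellTiter-Glo, luminescence. AC50 via Hill equation.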
# [17] = Cell Viability - H-4-II-E (AID 543; active = well fitted curve in the direction sought with a large enough effect; an effect the other way counts as inactive or inconclusive; note: nearly all actives have a fitted effect of over 35% in size)
# How it was run: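 Luminescent ATP signal (CellTiter-Glo) served as the viability read-out, with cytotoxicity seen as a concentration-dependent ATP drop. Cells were treated for 40 hours in complete medium. AC50 values derive from Hill-equation modelling.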
# [18] = Cell Viability - SH-SY5Y (AID 544; active = well fitted curve in the direction sought with a large enough effect; an effect the other way counts as inactive or inconclusive; note: nearly all actives have a fitted effect of over 55% in size); settings: SH-SY5Y neuroblastoma cell viability; at 92.2 µM (top of the series)
# How it was run: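 Luminescent ATP read-out (CellTiter-Glo) measures loss of viable SH-SY5Y neuroblastoma cells after 40 hr compound exposure at 37 °C. AC50 values derive from standard Hill modelling of qHTS concentration-response data.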
# [19] = Cell Viability - Renal Proximal Tubule (AID 545; active = well fitted curve in the direction sought with a large enough effect; an effect the other way counts as inactive or inconclusive; note: nearly all actives have a fitted effect of over 40% in size)
# How it was run: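 Rat renal proximal tubule primary cells, 1000/well, exposed to compounds for 40 hr at 37 °C in complete medium; cellular ATP read by CellTiter-Glo luminescence. AC50 from concentration-response fitted with standard Hill equation.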
# [20] = Cell Viability - Mesenchymal (AID 546; active = well fitted curve in the direction sought with a large enough effect; an effect the other way counts as inactive or inconclusive;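 note: cells exposed to compound for 40 hours before reading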); settings: mesenchymal cells viability, qHTS; at 91.7 µM (top of the series)
# How it was run: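 Normal human renal glomerulus-derived kidney mesenchymal cells, 1000 per well in complete medium, were treated with compounds for 40 hr at 37 °C. Viability was read as intracellular ATP by CellTiter-Glo luminescence; AC50 values came from Hill-equation fits of qHTS concentration-response data.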
compound,measurement,setting,value
Cc1onc(-c2ccccc2)c1C(=O)N[C@@H]1C(=O)N2[C@@H]1SC(C)(C)[C@@H]2C(=O)O,outcome,[1],inactive
same,"activity change, negative = inhibition",[2]; at 17.2 µM (top of the series),24.2% (inactive)
same,outcome,[3],inactive
same,Potency,[4],> 20.6 µM (inactive)
CC[N+](C)(C)Cc1ccccc1Br,outcome,[1],inactive
same,"activity change, negative = inhibition",[2]; at 17.2 µM (top of the series),-8.6% (inactive)
same,"activity change, negative = inhibition",[2]; at 38 µM (top of the series),-11% (inactive)
same,outcome,[3],inactive
same,Potency,[4],> 46 µM (inactive) and > 20.6 µM (inactive)
same,Potency,[5],> 46 µM (inactive) and > 20.6 µM (inactive)
same,outcome,[6],inactive
same,outcome,[7],inactive
CN(C)CCCN1c2ccccc2C(C)(C)c2ccccc21,Potency,[8],> 11.4 µM (inactive)
same,Potency,[9],5.01 µM (active)
same,outcome,[3],inactive
same,Potency,[4],> 46 µM (inactive)
same,Potency,[5],> 9.22 µM (inactive)
same,"activity change, negative = inhibition",[6],-0.792% [at 11.4 µM] (inactive)
same,outcome,[7],inactive
CCCC(=O)Nc1ncnc2c1ncn2[C@@H]1O[C@@H]2COP(=O)(O)O[C@H]2[C@H]1OC(=O)CCC,outcome,[1],inactive
same,"activity change, negative = inhibition",[2]; at 17.2 µM (top of the series),-26.8% (inactive)
same,outcome,[3],inactive
same,Potency,[4],> 46 µM (inactive) and > 20.6 µM (inactive)
same,Potency,[5],> 46 µM (inactive)
same,outcome,[6],inactive
C[C@]12C=CC(=O)C=C1CC[C@@H]1[C@@H]2[C@@H](O)C[C@@]2(C)[C@H]1CC[C@]2(O)C(=O)COC(=O)CCC(=O)O,outcome,[1],inactive
same,"activity change, negative = inhibition",[2]; at 17.2 µM (top of the series),20.1% (inactive)
same,outcome,[3],inactive
same,Potency,[4],0.0285 µM (active)
CC1(C)S[C@@H]2[C@H](NC(=O)[C@@H](NC(=O)N3CCNC3=O)c3ccccc3)C(=O)N2[C@H]1C(=O)O,outcome,[1],inactive
same,Potency,[9],inactive
same,"activity change, negative = inhibition",[2]; at 17.2 µM (top of the series),-13.7% (inactive)
same,outcome,[3],inactive
same,Potency,[4],> 20.6 µM (inactive)
same,Potency,[5],> 20.6 µM (inactive)
same,outcome,[6],inactive
same,outcome,[7],inactive
O=C1CSC2(CCN(CCCN3c4ccccc4Sc4ccc(Cl)cc43)CC2)N1,outcome,[1],inactive
same,Potency,[9],3.16 µM (active)
same,outcome,[3],inactive
same,Potency,[4],> 46 µM (inactive)
same,Potency,[5],> 9.22 µM (inactive)
same,"activity change, negative = inhibition",[6],-6.21% [at 11.4 µM] (inactive)
same,outcome,[7],inactive
COC(=O)CCC(=O)CN,outcome,[1],inactive
same,outcome,[3],inactive
same,Potency,[4],> 20.6 µM (inactive)
Cc1c(C)c2c(c(C)c1O)CC[C@@](C)(CCC[C@@H](C)CCC[C@@H](C)CCCC(C)C)O2,outcome,[1],inactive
same,Potency,[9],inactive
same,"activity change, negative = inhibition",[2]; at 17.2 µM (top of the series),-1.66% (inactive)
same,outcome,[3],inactive
same,Potency,[4],> 20.6 µM (inactive)
same,Potency,[5],> 20.6 µM (inactive)
same,outcome,[7],inactive
Cc1cc(C(=O)NNCc2ccccc2)no1,outcome,[1],inactive
same,Potency,[9],12.6 µM (active)
same,"activity change, negative = inhibition",[2]; at 17.2 µM (top of the series),11.8% (inactive)
same,outcome,[3],inactive
same,Potency,[4],> 20.6 µM (inactive)
same,Potency,[5],> 20.6 µM (inactive)
same,outcome,[6],inactive
same,outcome,[7],inactive
CCN(CC)Cc1cc(Nc2ccnc3cc(Cl)ccc23)ccc1O,outcome,[1],inactive
same,outcome,[3],inactive
same,Potency,[4],> 20.6 µM (inactive)
same,Potency,[5],> 20.6 µM (inactive)
same,outcome,[6],inactive
O=C(O)CCC(=O)C(=O)O,Potency,[8],> 11.4 µM (inactive)
same,outcome,[1],inactive
same,"activity change, negative = inhibition",[9],-11.7% [at 11.4 µM] (inactive)
same,Potency,[10],> 92 µM (inactive)
same,Potency,[11],> 92 µM (inactive)
same,Potency,[12],> 92 µM (inactive)
same,Potency,[13],> 92 µM (inactive)
same,"activity change, negative = inhibition",[2]; at 7.69 µM (top of the series),15.2% (inactive)
same,outcome,[3],inactive
same,Potency,[4],> 46 µM (inactive)
same,Potency,[5],> 9.22 µM (inactive)
same,outcome,[6],inactive
same,"activity change, negative = cytotoxicity",[14],6.48% (inactive)
same,outcome,[15],inactive
same,Potency,[16],inactive
same,Potency,[17],inactive
same,"viability change, negative = cytotoxic",[18],4.65% (inactive)
same,outcome,[19],inactive
same,"activity change, negative = cytotoxicity",[20],6.49% (inactive)
same,outcome,[7],inactive
CC(=O)OCC(=O)[C@@]12OC3(CCCC3)O[C@@H]1C[C@H]1[C@@H]3CCC4=CC(=O)C=C[C@]4(C)[C@@]3(F)[C@@H](O)C[C@@]12C,outcome,[1],inactive
same,outcome,[3],inactive
same,Potency,[4],0.000571 µM (active)
Nc1c(Br)cc(Br)cc1CNC1CCC(O)CC1 (stereo not given),outcome,[1],inactive
same,"activity change, negative = inhibition",[2]; at 17.2 µM (top of the series),0.0265% (inactive)
same,outcome,[3],inactive
same,Potency,[4],> 20.6 µM (inactive)
same,Potency,[5],> 20.6 µM (inactive)
same,outcome,[6],inactive
same,outcome,[7],inactive
CCCC(=O)O[C@]1(C(=O)COC(C)=O)CC[C@H]2[C@@H]3C[C@H](F)C4=CC(=O)C=C[C@]4(C)[C@@]3(F)[C@@H](O)C[C@@]21C,outcome,[1],inactive
same,"activity change, negative = inhibition",[2]; at 17.2 µM (top of the series),-29.7% (inactive)
same,outcome,[3],inactive
same,Potency,[4],0.00371 µM (active)
CCOc1ccc2c(c1)C(C)=CC(C)(C)N2,outcome,[1],inactive
same,Potency,[9],5.01 µM (active)
same,Potency,[10],> 92 µM (inactive)
same,Potency,[11],> 92 µM (inactive)
same,Potency,[12],> 92 µM (inactive)
same,Potency,[13],> 92 µM (inactive)
same,"activity change, negative = inhibition",[2]; at 17.2 µM (top of the series),4.3% (inactive)
same,outcome,[3],inactive
same,outcome,[6],inactive
same,"activity change, negative = cytotoxicity",[14],-9.52% (inactive)
same,outcome,[15],inactive
same,Potency,[16],inactive
same,Potency,[17],inactive
same,outcome,[19],inactive
same,"activity change, negative = cytotoxicity",[20],9.89% (inactive)
same,outcome,[7],inactive
C[C@@H]1C[C@H]2[C@@H]3CCC4=CC(=O)C=C[C@]4(C)[C@@]3(F)[C@@H](O)C[C@]2(C)[C@@]1(O)C(=O)COP(=O)(O)O,outcome,[1],inactive
same,outcome,[3],inactive
CN=C(NC#N)Nc1ccc(C2=NNC(=O)C[C@@H]2C)cc1,outcome,[1],inactive
same,Potency,[9],inactive and 39.8 µM (active)
same,"activity change, negative = inhibition",[2]; at 38 µM (top of the series),-1.21% (inactive)
same,outcome,[3],inactive
same,outcome,[6],inactive
same,outcome,[7],inactive
